Results published in PubChem BioAssay AID1159580 (chemical genetic matrix, 2015).
The whole screen tested about 5,500 compounds, of which about 2,000 (36%) were called active. Not shown: some 18% with an inconclusive outcome. Some of the results follow. A number with no mark means an inactive call. Cut-off read from the data, not from the text of the source: active = normalized growth mostly below about 0.91 (no sharp cut-off); inconclusive = no clear call, values can overlap the other calls; inactive = mostly above about 0.92.

Experiment: chemical genetic growth profiling, strain panel (AID 1159580);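 note: tested at 20 µM; growth read once vehicle control cultures reached saturation at 30 °C; 1 = growth at the plate median or of vehicle wells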
Details: S. cerevisiae deletion strains, growth OD

COc1ccc(C(c2ccc(OC)cc2)C(Cl)(Cl)Cl)cc1
normalized growth (locus YAL013W, strain DEP1, stronger effect = lower value): 1 | normalized growth (locus YAL021C, strain ccr4, stronger effect = lower value): 0.989 | normalized growth (locus YAL026C, strain drs2, stronger effect = lower value): 1.01 | normalized growth (locus YAL030W, strain snc1, stronger effect = lower value): 1.02 | normalized growth (locus YBL061C, strain skt5, stronger effect = lower value): 1.01 | normalized growth (locus YBR009C, strain hhf1, stronger effect = lower value): 1.01 | normalized growth (locus YBR021W, strain FUR4, stronger effect = lower value): 0.974 | normalized growth (locus YBR023C, strain chs3, stronger effect = lower value): 0.998 | normalized growth (locus YBR171W, strain sec66, stronger effect = lower value): 1 | normalized growth (locus YBR229C, strain ROT2, stronger effect = lower value): 0.997 | normalized growth (locus YBR231C, strain swc5, stronger effect = lower value): 1.01 | normalized growth (locus YBR279W, strain paf1, stronger effect = lower value): 1.02 | normalized growth (locus YCL011C, strain gbp2, stronger effect = lower value): 1.02 | normalized growth (locus YCL016C, strain dcc1, stronger effect = lower value): 1.01 | normalized growth (locus YCL029C, strain bik1, stronger effect = lower value): 0.981 | normalized growth (locus YCL061C, strain MRC1, stronger effect = lower value): 1.01 | normalized growth (locus YCL069W, strain vba3, stronger effect = lower value): 1.02 | normalized growth (locus YCR088W, strain abp1, stronger effect = lower value): 1.01 | normalized growth (locus YDL005C, strain med2, stronger effect = lower value): 1.01 | normalized growth (locus YDL035C, strain GPR1, stronger effect = lower value): 0.999 | normalized growth (locus YDL040C, strain nat1, stronger effect = lower value): 1.02 | normalized growth (locus YDL074C, strain BRE1, stronger effect = lower value): 0.986 | normalized growth (locus YDL101C, strain DUN1, stronger effect = lower value): 0.996 | normalized growth (locus YDL134C, strain PPH21, stronger effect = lower value): 1 | normalized growth (locus YDL185W, strain tfp1, stronger effect = lower value): 0.981 | normalized growth (locus YDL192W, strain arf1, stronger effect = lower value): 0.992 | normalized growth (locus YDR001C, strain nth1, stronger effect = lower value): 1.01 | normalized growth (locus YDR069C, strain doa4, stronger effect = lower value): 0.992 | normalized growth (locus YDR101C, strain arx1, stronger effect = lower value): 0.995 | normalized growth (locus YDR137W, strain rgp1, stronger effect = lower value): 0.959 | normalized growth (locus YDR150W, strain NUM1, stronger effect = lower value): 1 | normalized growth (locus YDR159W, strain sac3, stronger effect = lower value): 0.972 | normalized growth (locus YDR162C, strain NBP2, stronger effect = lower value): 1.01 | normalized growth (locus YDR195W, strain ref2): 1.07 | normalized growth (locus YDR297W, strain sur2, stronger effect = lower value): 1 | normalized growth (locus YDR318W, strain mcm21, stronger effect = lower value): 0.996 | normalized growth (locus YDR334W, strain swr1, stronger effect = lower value): 1.03 | normalized growth (locus YDR335W, strain msn5, stronger effect = lower value): 1.01 | normalized growth (locus YDR388W, stronger effect = lower value): 0.988 | normalized growth (locus YDR392W, strain spt3, stronger effect = lower value): 0.957 | normalized growth (locus YDR502C, strain sam2, stronger effect = lower value): 0.989 | normalized growth (locus YEL003W, strain gim4, stronger effect = lower value): 0.994 | normalized growth (locus YEL037C, strain rad23, stronger effect = lower value): 1.01 | normalized growth (locus YEL061C, strain CIN8 (second series), stronger effect = lower value): 1.01 | normalized growth (locus YEL061C, strain CIN8, stronger effect = lower value): 0.995 | normalized growth (locus YER015W, strain faa2, stronger effect = lower value): 0.984 | normalized growth (locus YER016W, strain bim1, stronger effect = lower value): 1.02 | normalized growth (locus YER110C, stronger effect = lower value): 0.984 | normalized growth (locus YER111C, strain swi4, stronger effect = lower value): 1.01 | normalized growth (locus YER155C, strain BEM2 (second series), stronger effect = lower value): 1 | normalized growth (locus YER155C, strain BEM2, stronger effect = lower value): 0.989 | normalized growth (locus YER167W, strain BCK2, stronger effect = lower value): 0.996 | normalized growth (locus YFR010W, strain ubp6, stronger effect = lower value): 1.01 | normalized growth (locus YGL078C, strain dbp3, stronger effect = lower value): 0.991 | normalized growth (locus YGL086W, strain mad1, stronger effect = lower value): 1.02 | normalized growth (locus YGL167C, strain pmr1, stronger effect = lower value): 1.01 | normalized growth (locus YGL173C, strain kem1, stronger effect = lower value): 1 | normalized growth (locus YGL227W, strain vid30, stronger effect = lower value): 1.01 | normalized growth (locus YGL240W, strain doc1, stronger effect = lower value): 1.02 | normalized growth (locus YGL248W, strain PDE1, stronger effect = lower value): 0.987 | normalized growth (locus YGL253W, strain hxk2, stronger effect = lower value): 0.997 | normalized growth (locus YGR078C, strain PAC10, stronger effect = lower value): 1.01 | normalized growth (locus YGR135W, strain pre9, stronger effect = lower value): 0.994 | normalized growth (locus YGR229C, strain SMI1, stronger effect = lower value): 1 | normalized growth (locus YGR252W, strain gcn5, stronger effect = lower value): 0.947 | normalized growth (locus YHR013C, strain ard1, stronger effect = lower value): 0.949 | normalized growth (locus YHR027C, strain rpn1, stronger effect = lower value): 1 | normalized growth (locus YHR030C, strain SLT2, stronger effect = lower value): 1 | normalized growth (locus YHR079C, strain IRE1 (second series), stronger effect = lower value): 0.979 | normalized growth (locus YHR094C, strain hxt1, stronger effect = lower value): 0.994 | normalized growth (locus YHR129C, strain ARP1, stronger effect = lower value): 1 | normalized growth (locus YHR142W, strain chs7, stronger effect = lower value): 0.988 | normalized growth (locus YHR200W, strain rpn10, stronger effect = lower value): 0.985 | normalized growth (locus YIL066C, strain RNR3, stronger effect = lower value): 0.977 | normalized growth (locus YIL073C, strain SPO22, stronger effect = lower value): 0.952 | normalized growth (locus YIL125W, strain kgd1, stronger effect = lower value): 0.996 | normalized growth (locus YIR030C, strain dcg1, stronger effect = lower value): 0.998 | normalized growth (locus YJL092W, strain hpr5, stronger effect = lower value): 1.01 | normalized growth (locus YJL095W, strain BCK1 (second series), stronger effect = lower value): 1.02 | normalized growth (locus YJL095W, strain BCK1, stronger effect = lower value): 1.03 | normalized growth (locus YJL115W, strain asf1, stronger effect = lower value): 1.01 | normalized growth (locus YJL129C, strain trk1, stronger effect = lower value): 0.847 (active) | normalized growth (locus YJL134W, strain LCB3, stronger effect = lower value): 0.989 | normalized growth (locus YJL154C, strain vps35, stronger effect = lower value): 1.01 | normalized growth (locus YJL164C, strain tpk1, stronger effect = lower value): 0.988 | normalized growth (locus YJL166W, strain qcr8, stronger effect = lower value): 0.992 | normalized growth (locus YJL168C, strain set2, stronger effect = lower value): 0.989 | normalized growth (locus YJL187C, strain SWE1 (second series), stronger effect = lower value): 0.997 | normalized growth (locus YJL187C, strain SWE1, stronger effect = lower value): 1.03
